Test results published in PubChem BioAssay (Tox21).
Results filed as inconclusive are left out. Active and inactive are the calls of the source. Unless noted, calls come from the whole dose curve; as a rule, active = well fitted curve in the direction sought with a large enough effect in the repeat runs; inconclusive = weak or mixed curves; inactive = no such curve, though single readings can be large; an effect the other way counts as inactive or inconclusive.

Tests used:
[1] = qHTS assay to identify small molecule antagonists of the sonic hedgehog signaling (Shh) pathway (AID 1259369; calls by dose curve; note: nearly all actives have a fitted effect of over 45% in size; note: potency is the fitted concentration of half-maximal effect)
Method in brief: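 Antagonist mode: compound added to 3T3 Gli1-Luc cells followed by conditioned-medium stimulation, 24 h at 37 C, 5% CO2. Inhibition taken as loss of Gli1-driven luciferase luminescence.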

[2] = biological target: Estrogen receptor beta (Homo sapiens) (UniProt Q92731); assay: qHTS assay to identify small molecule agonists of the estrogen receptor beta (ER-beta) signaling pathway (AID 1259377; active = well fitted activation curve with a large enough effect in the signal ratio in the repeat runs, not every such curve was filed as active; the % refers to the signal ratio)
Sequence of Estrogen receptor beta (Homo sapiens) (Q92731 whole entry, looked up): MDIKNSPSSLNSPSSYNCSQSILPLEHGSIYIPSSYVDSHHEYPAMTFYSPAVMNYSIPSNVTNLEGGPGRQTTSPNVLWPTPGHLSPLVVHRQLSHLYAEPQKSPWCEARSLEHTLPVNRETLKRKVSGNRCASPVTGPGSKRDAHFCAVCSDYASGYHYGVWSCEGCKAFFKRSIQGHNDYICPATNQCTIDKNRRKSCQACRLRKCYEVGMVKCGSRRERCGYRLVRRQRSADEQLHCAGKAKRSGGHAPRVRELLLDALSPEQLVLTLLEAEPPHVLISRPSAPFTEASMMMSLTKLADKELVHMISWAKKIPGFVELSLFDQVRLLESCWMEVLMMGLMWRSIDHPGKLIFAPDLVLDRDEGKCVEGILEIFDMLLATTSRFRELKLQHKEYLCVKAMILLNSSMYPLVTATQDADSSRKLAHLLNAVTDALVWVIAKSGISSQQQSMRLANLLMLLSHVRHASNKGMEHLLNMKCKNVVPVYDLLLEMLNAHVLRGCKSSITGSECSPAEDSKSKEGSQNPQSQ
Method in brief: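 A UAS-controlled beta-lactamase reporter in ER-beta-UAS-bla HEK293T cells reports receptor activation. Compounds act for 16 hr at 37C in 2% charcoal-stripped serum, and a FRET substrate is read by fluorescence after 2 hours.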

[3] = biological target: Estrogen receptor beta (Homo sapiens) (UniProt Q92731); assay: qHTS assay to identify small molecule antagonists of the estrogen receptor beta (ER-beta) signaling pathway (AID 1259378; active = well fitted inhibition curve with a large enough effect in the signal ratio in the repeat runs, not every such curve was filed as active; the % refers to the signal ratio; note: potency is the fitted concentration of half-maximal effect)
Method in brief: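 ER-beta-UAS-bla HEK293T cells in 2% charcoal-stripped FBS medium treated with compound plus 1nM final 17-beta-estradiol for 16 hr at 37C. Beta-lactamase reporter read by FRET substrate fluorescence after 2 hours at room temperature.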

[4] = qHTS assay to identify small molecule agonists of the androgen receptor (AR) signaling pathway in the presence of an antagonist - cell viability counter screen (AID 1259379); note: nearly all actives have a fitted effect of over 25% in size; note: potency is the fitted concentration of half-maximal effect
Method in brief: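 Cytotoxicity counter-screen run in the same wells as the nilutamide-challenged (3.0 µM final) AR agonist assay in MDA-kb2 cells. Compounds tested at 15 concentrations for 16 h, 37 °C without CO2; CellTiter-Fluor fluorescence read.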

[5] = qHTS assay to identify small molecule agonists of the estrogen receptor beta (ER-beta) signaling pathway - cell viability counter screen (AID 1259380); note: nearly all actives have a fitted effect of over 30% in size; note: potency is the fitted concentration of half-maximal effect
Method in brief: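 Cell viability counter screen: CellTiter-Glo luminescence (30 min, room temperature) measured in the same wells as the beta-lactamase readout, after 16 hr compound exposure at 37C of ER-beta-bla HEK293T cells in 2% charcoal-stripped FBS medium.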

[6] = qHTS assay to identify small molecule antagonists of the estrogen receptor beta (ER-beta) signaling pathway - cell viability counter screen (AID 1259382); note: nearly all actives have a fitted effect of over 55% in size; note: potency is the fitted concentration of half-maximal effect
Method in brief: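 Cytotoxicity was measured in the same wells by CellTiter-Glo luminescence after 30 min at room temperature. Cells were ER-beta-bla HEK293T in charcoal-stripped serum, given compound together with 1 nM E2 and incubated 16 h at 37C.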

[7] = biological target: Estrogen receptor (Homo sapiens) (UniProt P03372); assay: qHTS assay to identify small molecule agonists of the estrogen receptor alpha (ER-alpha) signaling pathway in the presence of an antagonist (AID 1259383; calls by dose curve; note: top concentration of the series differs between compounds; nearly all actives have a fitted effect of over 15% in size)
Sequence of Estrogen receptor (Homo sapiens) (P03372 whole entry, looked up): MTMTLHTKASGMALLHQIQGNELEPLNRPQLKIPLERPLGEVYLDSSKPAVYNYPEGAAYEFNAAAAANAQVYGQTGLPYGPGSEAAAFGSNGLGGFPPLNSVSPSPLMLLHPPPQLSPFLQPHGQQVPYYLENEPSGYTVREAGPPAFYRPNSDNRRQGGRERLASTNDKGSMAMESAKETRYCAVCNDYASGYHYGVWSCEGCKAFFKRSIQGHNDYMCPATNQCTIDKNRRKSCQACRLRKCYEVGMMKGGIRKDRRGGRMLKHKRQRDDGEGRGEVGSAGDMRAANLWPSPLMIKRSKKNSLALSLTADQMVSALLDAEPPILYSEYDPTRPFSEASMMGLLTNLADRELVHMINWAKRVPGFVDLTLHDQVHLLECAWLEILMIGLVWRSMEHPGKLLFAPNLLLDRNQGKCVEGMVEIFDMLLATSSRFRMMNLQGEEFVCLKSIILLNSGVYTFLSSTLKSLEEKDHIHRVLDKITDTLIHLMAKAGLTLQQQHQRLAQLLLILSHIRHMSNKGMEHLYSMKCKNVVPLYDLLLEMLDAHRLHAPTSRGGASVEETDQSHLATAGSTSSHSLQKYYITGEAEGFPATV
Method in brief: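 Agonist-mode confirmation run in the presence of 10.0nM (final) ICI-182,780 antagonist. The reporter was ERE-driven luciferase in VM7Luc4E2 cells, grown in charcoal-stripped serum. Cells were exposed to 15-concentration compound series for 22hr, then ONE-Glo luminescence was read.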

[8] = qHTS assay to identify small molecule agonists or antagonists of the thyroid stimulating hormone receptor (TSHR) signaling pathway - wild type cell line counter screen (AID 1259384; calls by dose curve)
Method in brief: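 Wild-type Hek293 cells, 800/well, 18 h at 37C, then compound with Ro20-1724 for 30 min RT. cAMP by HTRF (cAMP-d2/anti-cAMP cryptate), 1 h RT, fluorescence read. 15 concentrations, triplicates.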

[9] = qHTS assay to identify small molecule agonists of the estrogen receptor alpha (ER-alpha) signaling pathway in the presence of an antagonist - cell viability counter screen (AID 1259386); note: nearly all actives have a fitted effect of over 30% in size; note: potency is the fitted concentration of half-maximal effect
Method in brief: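 Compounds tested at 15 concentrations for 22 h at 37C alongside 10.0nM (final) ICI-182,780 antagonist, in VM7Luc4E2 cells grown in phenol red-free, charcoal-stripped medium. Viability read by CellTiter-Fluor fluorescence after 1 h reagent incubation.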

[10] = biological target: Progesterone receptor (Homo sapiens) (UniProt P06401); assay: qHTS assay to identify small molecule agonists of the progesterone receptor (PR) signaling pathway (AID 1346784; calls by dose curve; note: nearly all actives have a fitted effect of over 30% in size)
Sequence of Progesterone receptor (Homo sapiens) (P06401 whole entry, looked up): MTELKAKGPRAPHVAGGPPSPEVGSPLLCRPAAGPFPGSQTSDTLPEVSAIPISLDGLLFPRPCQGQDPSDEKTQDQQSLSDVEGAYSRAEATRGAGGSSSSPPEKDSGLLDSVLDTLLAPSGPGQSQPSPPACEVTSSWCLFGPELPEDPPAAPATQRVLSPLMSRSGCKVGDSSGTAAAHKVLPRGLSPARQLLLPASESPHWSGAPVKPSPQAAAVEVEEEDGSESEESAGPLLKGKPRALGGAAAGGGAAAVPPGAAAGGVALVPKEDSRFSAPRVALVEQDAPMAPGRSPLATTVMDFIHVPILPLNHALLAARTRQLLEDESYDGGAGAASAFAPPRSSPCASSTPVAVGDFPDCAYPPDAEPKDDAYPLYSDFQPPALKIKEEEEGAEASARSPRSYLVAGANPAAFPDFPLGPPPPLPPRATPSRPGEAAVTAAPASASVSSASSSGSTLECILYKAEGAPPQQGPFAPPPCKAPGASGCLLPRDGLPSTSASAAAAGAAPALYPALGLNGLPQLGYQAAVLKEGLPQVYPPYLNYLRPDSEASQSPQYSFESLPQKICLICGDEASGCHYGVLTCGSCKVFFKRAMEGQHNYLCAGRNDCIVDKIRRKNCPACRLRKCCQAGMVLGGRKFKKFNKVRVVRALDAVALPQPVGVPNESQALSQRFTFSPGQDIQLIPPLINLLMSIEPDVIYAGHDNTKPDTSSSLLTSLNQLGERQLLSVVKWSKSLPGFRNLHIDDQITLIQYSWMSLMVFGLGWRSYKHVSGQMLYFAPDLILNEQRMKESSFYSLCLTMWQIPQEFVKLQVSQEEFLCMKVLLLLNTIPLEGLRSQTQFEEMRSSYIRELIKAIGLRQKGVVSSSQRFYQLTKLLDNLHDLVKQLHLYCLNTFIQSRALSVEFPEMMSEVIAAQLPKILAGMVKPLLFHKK
Method in brief: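 Agonist mode, quantitative HTS format in a HEK 293T line expressing a UAS-controlled beta-lactamase reporter; 16 hr compound exposure at 37C in 2% charcoal-stripped FBS, then LiveBLAzer B/G FRET fluorescence.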

[11] = biological target: Progesterone receptor (Homo sapiens) (UniProt P06401); assay: qHTS assay to identify small molecule antagonists of the progesterone receptor (PR) signaling pathway (AID 1346795; active = well fitted inhibition curve with a large enough effect in the signal ratio in the repeat runs, not every such curve was filed as active; the % refers to the signal ratio; note: potency is the fitted concentration of half-maximal effect)
Method in brief: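 HEK293T PR-UAS-bla reporter cells in charcoal-stripped serum (2%) received compound after a 6 hr settling period, followed by R5020 agonist at 1 nM final; 16 hr incubation preceded the FRET substrate step and fluorescence measurement.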

[12] = qHTS assay to identify small molecule antagonists of the progesterone receptor (PR) signaling pathway - cell viability counter screen (AID 1346798); note: nearly all actives have a fitted effect of over 50% in size; note: potency is the fitted concentration of half-maximal effect
Method in brief: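 Same-well multiplex: after 16 hr at 37C with compound and R5020 stimulation, HEK293T cells carrying a UAS-bla reporter received LiveBLAzer substrate (2 hr RT), then CellTiter-Glo (30 min RT) for luminescent viability.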

[13] = qHTS assay to identify small molecule agonists of the progesterone receptor (PR) signaling pathway - cell viability counter screen (AID 1346799; calls by dose curve; note: nearly all actives have a fitted effect of over 45% in size)
Method in brief: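 Counter screen for cytotoxicity: compound-treated PR-UAS-bla HEK293T cells (16 hr, 37C, 5% CO2) were assayed with CellTiter-Glo, luminescence measured after 30 min at room temperature.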

[14] = qHTS assay to identify small molecule antagonists of the TGF-beta/Smad signaling pathway - cell viability counter screen (AID 1346824); note: nearly all actives have a fitted effect of over 50% in size; note: potency is the fitted concentration of half-maximal effect
Method in brief: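 SBE-bla HEK 293T cells, incubated overnight, then compound plus 0.25 ng/mL TGF-beta1 (stock added) for 5 hr at 37 C. Viability was read in the same wells by CellTiter-Glo luminescence after 30 min at room temperature.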

[15] = qHTS assay to identify small molecule agonists of the TGF-beta/Smad signaling pathway - cell viability counter screen (AID 1346829); note: nearly all actives have a fitted effect of over 45% in size; note: potency is the fitted concentration of half-maximal effect
Method in brief: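 In parallel with the Smad reporter read, viability of HEK 293T cells stably carrying SBE-bla is quantified by ATP luminescence following 5 hr compound treatment.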

[16] = qHTS assay to identify small molecule agonists of the TGF-beta/Smad signaling pathway (AID 1346859; active = well fitted activation curve with a large enough effect in the signal ratio in the repeat runs, not every such curve was filed as active; the % refers to the signal ratio; note: series mostly up to about 77 µM)
Method in brief: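 Smad-responsive beta-lactamase reporter cells (HEK 293T) received compounds from DMSO stocks after overnight attachment, were incubated 5 hr, then treated 2 hr with FRET substrate before dual-emission fluorescence measurement (405 nm excitation).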

[17] = biological target: Thyrotropin-releasing hormone receptor (Homo sapiens) (UniProt P34981); assay: qHTS assay to identify small molecule antagonists of the thyrotropin-releasing hormone receptor (TRHR) signaling pathway (AID 1346877; active = well fitted inhibition curve with a large enough effect in the repeat runs, not every such curve was filed as active; note: series mostly up to about 51 µM)
Sequence of Thyrotropin-releasing hormone receptor (Homo sapiens) (P34981 whole entry, looked up): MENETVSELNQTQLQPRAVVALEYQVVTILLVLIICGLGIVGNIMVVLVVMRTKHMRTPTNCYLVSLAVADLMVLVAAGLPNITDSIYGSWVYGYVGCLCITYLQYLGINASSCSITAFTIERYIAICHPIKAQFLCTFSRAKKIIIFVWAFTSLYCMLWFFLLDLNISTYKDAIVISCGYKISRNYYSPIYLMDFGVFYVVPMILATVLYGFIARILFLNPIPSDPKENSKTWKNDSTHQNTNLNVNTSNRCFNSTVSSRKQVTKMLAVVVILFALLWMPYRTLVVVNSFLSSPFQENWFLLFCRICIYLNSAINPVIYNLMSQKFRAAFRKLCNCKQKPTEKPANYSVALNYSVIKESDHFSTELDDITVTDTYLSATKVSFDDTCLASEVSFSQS
Method in brief: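 Antagonist mode: after a 5 min room-temperature compound exposure, cells were stimulated with 1 nM (final) TRH. Dye-loaded TRHR-HEK293 cells were used, and calcium-dependent fluorescence was followed for 3 min, with 15-point titrations run in triplicate.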

[18] = biological target: Thyrotropin-releasing hormone receptor (Homo sapiens) (UniProt P34981); assay: qHTS assay to identify small molecule agonists of the thyrotropin-releasing hormone receptor (TRHR) signaling pathway (AID 1346891; calls by dose curve;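 note: HEK293 cells expressing TRHR with calcium dye readout; series mostly up to about 58 µM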)
Method in brief: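 Agonist-mode calcium mobilisation screen: TRHR-transfected HEK293 cells cultured overnight (18 h), dye-loaded for 2 h at 37 °C, exposed to compounds, and monitored by fluorescence for 3 min.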

[19] = biological target: Thyrotropin receptor (Homo sapiens) (UniProt P16473); assay: qHTS assay to identify small molecule antagonists of the thyroid stimulating hormone receptor (TSHR) signaling pathway (AID 1259385; calls by dose curve; note: nearly all actives have a fitted effect of over 20% in size)
Sequence of Thyrotropin receptor (Homo sapiens) (P16473 whole entry, looked up): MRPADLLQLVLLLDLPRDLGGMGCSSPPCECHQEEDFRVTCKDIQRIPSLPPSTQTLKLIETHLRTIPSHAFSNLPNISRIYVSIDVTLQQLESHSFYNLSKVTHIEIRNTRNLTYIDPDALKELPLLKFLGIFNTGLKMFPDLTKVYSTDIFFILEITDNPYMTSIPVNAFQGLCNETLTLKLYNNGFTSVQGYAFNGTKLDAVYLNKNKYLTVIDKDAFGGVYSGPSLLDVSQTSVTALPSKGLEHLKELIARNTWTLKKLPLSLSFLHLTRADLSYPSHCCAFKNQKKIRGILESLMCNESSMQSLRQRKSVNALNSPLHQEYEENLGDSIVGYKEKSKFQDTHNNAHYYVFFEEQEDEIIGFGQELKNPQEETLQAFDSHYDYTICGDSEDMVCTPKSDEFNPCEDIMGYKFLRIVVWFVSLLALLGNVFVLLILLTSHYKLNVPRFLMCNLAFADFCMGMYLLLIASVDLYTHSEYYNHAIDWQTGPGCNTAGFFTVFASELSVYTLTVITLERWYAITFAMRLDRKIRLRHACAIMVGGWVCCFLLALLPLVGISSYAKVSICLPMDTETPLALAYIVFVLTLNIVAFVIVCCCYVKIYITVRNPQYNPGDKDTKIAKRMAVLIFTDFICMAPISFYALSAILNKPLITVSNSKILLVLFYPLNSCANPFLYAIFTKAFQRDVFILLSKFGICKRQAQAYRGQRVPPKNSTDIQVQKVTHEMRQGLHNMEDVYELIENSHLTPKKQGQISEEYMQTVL
Method in brief: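 TSHR-HEK293 cells (800/well) plated 18 h, then compounds with Ro20-1724 and TSH at 1.5 ng/mL final, 30 min at room temperature. cAMP quantified by HTRF (cAMP-d2/anti-cAMP-cryptate, 1 h); 15 concentrations in triplicate.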

Measured: Potency

CNC(=O)/C=C(\C)OP(=O)(OC)OC
inactive: [1] | [2] | [3] | [4] | [5] | [6] | [7] | [8] | [9] | [10] | [11] | [12] | [13] | [14] | [15] | [16] | [17] | [18]

CCC(C)Nc1c([N+](=O)[O-])cc(C(C)(C)C)cc1[N+](=O)[O-] (stereo not given)
inactive: [1] | [2] | [3] | [4] | [5] | [6] | [7] | [8] | [9] | [10] | [12] | [13] | [14] | [15] | [16] | [18]

CCC[CH2][Sn]([CH2]CCC)([CH2]CCC)[CH2]CCC
active: [1] 13.7 µM | [3] 19.3 µM | [4] 13.7 µM | [5] 27.3 µM | [6] 43.3 µM | [9] 17.2 µM | [11] 24.3 µM | [12] 43.3 µM | [14] 38.9 µM | [15] 38.9 µM
inactive: [2] | [8]

Brc1cccc(-c2ccccc2)c1
inactive: [1] | [2] | [3] | [4] | [5] | [6] | [9] | [10] | [11] | [12] | [13] | [14] | [15] | [16] | [17] | [18]

ClC(Cl)C(Cl)(Cl)Cl
inactive: [1] | [2] | [3] | [4] | [5] | [6] | [8] | [19] | [9] | [10] | [11] | [12] | [13] | [14] | [15] | [18]

C=Cc1cccc(CCl)c1
inactive: [1] | [2] | [3] | [4] | [5] | [6] | [8] | [19] | [9] | [10] | [11] | [12] | [13] | [14] | [15] | [16] | [17] | [18]

O=[N+]([O-])c1ccccc1-c1ccccc1
inactive: [1] | [2] | [3] | [4] | [5] | [6] | [7] | [8] | [9] | [10] | [11] | [12] | [13] | [14] | [15] | [16] | [17] | [18]

ClSC(Cl)(Cl)Cl
inactive: [1] | [2] | [3] | [4] | [5] | [6] | [8] | [19] | [9] | [10] | [12] | [13] | [14] | [15] | [17] | [18]
